# In all, about 340,000 compounds went through this assay and about 1,000 (0.29%) were called active. Cut-off read from the data, not from the text of the source: inconclusive = inhibition above about 29% without an active follow-up result; inactive = below that. Only a sample is shown. Results with a measured potency or affinity are listed apart.
# Target: Genome polyprotein (Dengue virus type 2 (strain 16681-PDK53)) (UniProt P29991)
# Test: flavivirus cap methylation enzyme inhibition – biochemical, confirmation dose response, primary screen (AID 588689)
# Conditions: Dengue-2 NS5 methyltransferase capping enzyme assay, at 25 µM, stronger effect = higher value
# [1] = measured here: pilot screen replicate inhibition
# Genome polyprotein (Dengue virus type 2 (strain 16681-PDK53)), sequence (P29991 whole entry, looked up): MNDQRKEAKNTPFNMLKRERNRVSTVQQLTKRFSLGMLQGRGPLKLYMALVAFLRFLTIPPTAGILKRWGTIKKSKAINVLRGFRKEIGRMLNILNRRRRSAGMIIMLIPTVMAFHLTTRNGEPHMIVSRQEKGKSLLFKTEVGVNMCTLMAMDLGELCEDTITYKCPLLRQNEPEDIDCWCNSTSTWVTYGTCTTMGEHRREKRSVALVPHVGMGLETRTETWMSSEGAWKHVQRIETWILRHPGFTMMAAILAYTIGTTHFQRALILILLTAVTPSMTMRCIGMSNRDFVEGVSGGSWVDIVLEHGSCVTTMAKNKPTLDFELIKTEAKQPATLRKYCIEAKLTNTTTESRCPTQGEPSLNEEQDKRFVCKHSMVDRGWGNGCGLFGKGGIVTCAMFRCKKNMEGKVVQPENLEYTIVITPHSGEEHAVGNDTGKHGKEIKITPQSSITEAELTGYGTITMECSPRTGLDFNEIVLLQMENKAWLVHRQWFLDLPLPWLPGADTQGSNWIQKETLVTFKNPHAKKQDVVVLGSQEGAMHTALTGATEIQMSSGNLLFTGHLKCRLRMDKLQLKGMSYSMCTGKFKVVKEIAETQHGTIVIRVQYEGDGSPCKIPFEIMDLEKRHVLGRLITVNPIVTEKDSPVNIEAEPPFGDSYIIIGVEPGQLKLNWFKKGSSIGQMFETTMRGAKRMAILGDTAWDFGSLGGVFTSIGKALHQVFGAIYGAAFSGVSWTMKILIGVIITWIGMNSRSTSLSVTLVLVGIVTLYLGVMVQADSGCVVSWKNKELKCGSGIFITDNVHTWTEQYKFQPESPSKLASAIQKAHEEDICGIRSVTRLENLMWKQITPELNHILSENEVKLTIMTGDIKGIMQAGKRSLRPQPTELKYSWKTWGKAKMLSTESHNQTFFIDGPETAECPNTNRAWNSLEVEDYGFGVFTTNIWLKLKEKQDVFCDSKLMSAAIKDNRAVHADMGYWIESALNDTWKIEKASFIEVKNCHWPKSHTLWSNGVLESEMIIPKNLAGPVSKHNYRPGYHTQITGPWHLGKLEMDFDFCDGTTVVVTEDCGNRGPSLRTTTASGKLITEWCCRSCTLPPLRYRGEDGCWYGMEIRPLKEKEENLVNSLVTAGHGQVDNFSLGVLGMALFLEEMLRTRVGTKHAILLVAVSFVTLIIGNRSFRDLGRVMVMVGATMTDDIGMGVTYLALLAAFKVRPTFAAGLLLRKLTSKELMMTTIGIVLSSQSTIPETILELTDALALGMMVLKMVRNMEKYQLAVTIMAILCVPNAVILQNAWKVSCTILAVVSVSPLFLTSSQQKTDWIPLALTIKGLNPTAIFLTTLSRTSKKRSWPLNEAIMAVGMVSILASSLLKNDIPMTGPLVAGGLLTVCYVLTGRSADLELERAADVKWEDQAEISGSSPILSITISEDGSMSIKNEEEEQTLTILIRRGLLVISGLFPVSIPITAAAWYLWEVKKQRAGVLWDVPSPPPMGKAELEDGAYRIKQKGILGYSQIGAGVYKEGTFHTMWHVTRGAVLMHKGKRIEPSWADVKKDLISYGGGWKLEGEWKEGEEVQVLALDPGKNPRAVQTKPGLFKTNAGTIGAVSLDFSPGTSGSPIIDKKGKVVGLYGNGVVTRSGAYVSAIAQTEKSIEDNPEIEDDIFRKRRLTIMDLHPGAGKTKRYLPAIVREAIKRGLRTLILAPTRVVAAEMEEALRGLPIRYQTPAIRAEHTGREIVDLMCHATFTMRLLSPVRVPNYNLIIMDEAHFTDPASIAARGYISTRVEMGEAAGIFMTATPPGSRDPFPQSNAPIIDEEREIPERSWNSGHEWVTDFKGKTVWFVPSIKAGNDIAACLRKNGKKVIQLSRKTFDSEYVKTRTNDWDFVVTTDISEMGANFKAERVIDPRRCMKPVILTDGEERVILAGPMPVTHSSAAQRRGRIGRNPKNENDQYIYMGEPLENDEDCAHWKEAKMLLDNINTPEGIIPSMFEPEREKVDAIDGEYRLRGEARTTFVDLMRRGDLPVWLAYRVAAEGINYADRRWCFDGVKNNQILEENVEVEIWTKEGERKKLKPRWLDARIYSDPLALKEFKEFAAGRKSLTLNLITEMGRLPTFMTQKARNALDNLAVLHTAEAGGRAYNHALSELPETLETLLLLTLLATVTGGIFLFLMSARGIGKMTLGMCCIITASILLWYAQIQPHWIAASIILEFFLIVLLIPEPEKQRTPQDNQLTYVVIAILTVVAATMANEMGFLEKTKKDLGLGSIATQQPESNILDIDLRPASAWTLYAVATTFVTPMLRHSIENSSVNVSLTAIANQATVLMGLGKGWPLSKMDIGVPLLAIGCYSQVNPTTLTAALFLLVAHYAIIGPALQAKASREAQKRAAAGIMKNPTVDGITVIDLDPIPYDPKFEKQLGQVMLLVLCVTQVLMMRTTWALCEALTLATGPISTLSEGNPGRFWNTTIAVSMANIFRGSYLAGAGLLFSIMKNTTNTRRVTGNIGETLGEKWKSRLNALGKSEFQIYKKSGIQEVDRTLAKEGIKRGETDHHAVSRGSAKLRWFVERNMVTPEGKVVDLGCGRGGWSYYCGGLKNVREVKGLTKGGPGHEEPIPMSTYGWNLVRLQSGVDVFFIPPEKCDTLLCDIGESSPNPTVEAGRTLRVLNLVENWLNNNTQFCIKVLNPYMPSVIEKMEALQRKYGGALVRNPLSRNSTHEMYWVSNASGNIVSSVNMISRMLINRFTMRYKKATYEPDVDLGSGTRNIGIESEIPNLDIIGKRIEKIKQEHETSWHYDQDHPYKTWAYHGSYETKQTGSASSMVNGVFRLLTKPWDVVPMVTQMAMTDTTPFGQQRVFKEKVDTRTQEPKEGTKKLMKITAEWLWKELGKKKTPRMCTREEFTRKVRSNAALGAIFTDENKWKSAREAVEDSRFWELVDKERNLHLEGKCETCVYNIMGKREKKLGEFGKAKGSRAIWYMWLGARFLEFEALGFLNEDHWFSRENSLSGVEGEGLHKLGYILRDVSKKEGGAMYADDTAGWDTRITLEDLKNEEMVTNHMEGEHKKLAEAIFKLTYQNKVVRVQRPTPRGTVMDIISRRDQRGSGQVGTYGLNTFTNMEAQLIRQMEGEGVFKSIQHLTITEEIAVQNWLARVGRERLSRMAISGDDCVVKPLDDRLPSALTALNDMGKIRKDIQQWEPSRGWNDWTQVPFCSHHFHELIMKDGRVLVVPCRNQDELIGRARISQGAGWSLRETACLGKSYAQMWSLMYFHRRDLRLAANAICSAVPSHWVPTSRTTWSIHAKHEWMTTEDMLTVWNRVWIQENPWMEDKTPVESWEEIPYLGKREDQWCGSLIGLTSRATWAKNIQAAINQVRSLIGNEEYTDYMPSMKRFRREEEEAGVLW
Compound,inhibition,inhibition [1] [%]
CCCCCC1CC(CC(=O)NC(=S)Nc2ccccc2Cl)C(=O)O1 (stereo unspecified),-4.68% (inactive),
Nc1c(C(=O)O)ccc2c1C(=O)c1ccccc1C2=O,24.7% (inactive),
CN(C)S(=O)(=O)c1cccc2c1C(=O)c1ccccc1C2=O,-1.92% (inactive),
CC1(Cc2cn(CCC#N)c3ccccc23)OCCO1,6.35% (inactive),
CC1(C)CC(=O)C(C(c2cccc([N+](=O)[O-])c2)C2C(=O)CC(C)(C)CC2=O)C(=O)C1,0% (inactive),
CCOC(=O)c1cc(CC)sc1/N=C/C1C(=O)CC(C)(C)CC1=O,-17.9% (inactive),
CC1(C)CC(=O)C(C(=O)Cc2ccccc2[N+](=O)[O-])C(=O)C1,-1.48% (inactive),
C/[N+]([O-])=C\C1C(=O)CC(C)(C)CC1=O,-2.92% (inactive),
Cc1ccc2nc(SCn3nnc4ccccc4c3=O)[nH]c2c1,-4.53% (inactive),
COc1ccc(OCCCC(=O)ON=C(N)c2ccccc2Cl)cc1,1.1% (inactive),
CN(CCc1ccccc1)C(=O)c1ccc(NC(=O)Cc2ccc(NC(=O)C3CCCN(C(=O)C4CCC4)C3)cc2)cc1 (stereo unspecified),0% (inactive),0.92
COC(=O)c1ccc(NC(=O)CSc2nnc(COc3c(C)cccc3C)o2)cc1,-9.55% (inactive),
CC1CC(=O)c2cc(-c3ccccc3)oc2C1 (stereo unspecified),5.14% (inactive),
CC1CCC(O)(C(C(=O)O)c2ccccc2)CC1 (stereo unspecified),-8.55% (inactive),
COc1cc(NC(=O)CSc2ccc(-c3ccccn3)nn2)cc(OC)c1,0% (inactive),
O=C(NNC1CC(=O)N(c2cccc(Cl)c2)C1=O)c1cccs1 (stereo unspecified),3.87% (inactive),
O=C1CSC(=Nc2ccc(O)cc2)N1c1ccc(O)cc1,-5.52% (inactive),
O=C1CSC(=Nc2ccc(O)cc2)N1,-4.89% (inactive),
CN(C(=O)CC1C(=O)NCCN1Cc1ccccc1C(F)(F)F)C1CCOCC1 (stereo unspecified),0.91% (inactive),
O=C(NCCCN1CCCC1)C1CCN(C(=O)c2cc3sccc3n2Cc2ccc(F)cc2)CC1,-2.07% (inactive),
CC(/C=C/c1ccco1)=N\NC(=O)COc1ccc(C)c(C)c1,-10.9% (inactive),
CC(=O)Nc1ccc(/C(N=Nc2ccccc2)=N/N=C(N)N)cc1,7.72% (inactive),
O=C(O)c1cccc(N/N=C(\N=Nc2ccccc2)c2ccccc2)c1,12.7% (inactive),
CCCCn1c(SCC2CCCO2)nc2cc(S(N)(=O)=O)ccc21 (stereo unspecified),-11.1% (inactive),

Compound,inhibition,inhibition [1] [%]
CC1CCN(S(=O)(=O)c2ccc(C(=O)Nc3nnc(C4CC4)o3)cc2)CC1,-8.7% (inactive),
COc1cc(NC(=O)CN2CC(c3ccccc3)CC2=O)cc(OC)c1 (stereo unspecified),0.73% (inactive),
CCn1cc(Br)c(C(=O)N2CCN(c3ccccc3)CC2)n1,-5.15% (inactive),
COc1ccc(C(C#N)=C2C=C(Cl)C(=NO)C=C2Cl)cc1,27.6% (inactive),
N#CC(=C1C=C(Br)C(=NO)C=C1Cl)c1cccc2ccccc12,24.1% (inactive),
Cc1cc(C)cc(NC(=O)CS(=O)(=O)c2cccc3nsnc23)c1,-0.79% (inactive),
Cc1ccc(NS(=O)(=O)Cc2ccccc2)cc1Cl,-1.36% (inactive),
CCC1CCCCN1S(=O)(=O)c1ccc2c(c1)CCN2C(C)=O (stereo unspecified),-10.9% (inactive),
CC(=O)c1ccc(-n2c(=O)[nH]c(=O)c3c(N)c(C(=O)c4ccc(Cl)cc4)sc32)cc1,-6.85% (inactive),
CC(C)(C)OC(=O)C[C@@H]1C/C=C\C[C@@H](CC(=O)N(CCO)Cc2ccccc2)C(=O)N2CCC[C@H]2COC1=O,-2.31% (inactive),-4.54
CC1=NN(c2ccc(C)cc2C)C(=O)C1C(c1cccc(O)c1)C1C(=O)N(c2ccc(C)cc2C)N=C1C (stereo unspecified),26.6% (inactive),
CC1=NN(c2ccc(C)cc2C)C(=O)C1C(c1ccccc1O)C1C(=O)N(c2ccc(C)cc2C)N=C1C (stereo unspecified),15.6% (inactive),
CCc1ccc(OCC(O)CNC(C)(C)C)cc1 (stereo unspecified),-2.07% (inactive),
O=c1[nH]c(/C=C\c2cccc(Cl)c2)nc(O)c1[N+](=O)[O-],15.9% (inactive),
Clc1ccc(C=Cc2ccccn2)c(Cl)c1,3.5% (inactive),
O=[N+]([O-])c1cccc(/C=C/c2ccncc2)c1,2.32% (inactive),
CCOc1ccc(/C=C/c2c([N+](=O)[O-])c(=O)n(C)c(=O)n2C)cc1,0.74% (inactive),
O=[N+]([O-])c1cccc(/C=C/c2nc[nH]c2[N+](=O)[O-])c1,-14.1% (inactive),
Clc1ccc(/C=C/c2nc3ccccc3[nH]2)c(Cl)c1,3.38% (inactive),-0.3
Cn1c(/C=C/c2ccc(Cl)cc2Cl)c([N+](=O)[O-])c(=O)n(C)c1=O,2.64% (inactive),
CCOc1ccc(/C=C\c2nc(O)c([N+](=O)[O-])c(=O)[nH]2)cc1OCC,-0.66% (inactive),
O=[N+]([O-])c1cccc(C=NN2CCCCCC2)c1,-2.33% (inactive),
O=c1cc(O)c2sc3nc4c(c(C(F)(F)F)c3c2[nH]1)CCCCC4,0.88% (inactive),
Cc1cc(-c2csc(Nc3ccccn3)n2)ccc1F,-8.87% (inactive),

Compound,inhibition,inhibition [1] [%]
O=C(NCCCn1ccnc1)c1cccc(S(=O)(=O)Nc2ccccc2F)c1,-2.82% (inactive),
COc1cccc(N=C2SC(CC(=O)Nc3ccccc3)C(=O)N2Cc2ccccn2)c1 (stereo unspecified),-4.38% (inactive),
COc1ccc(-c2c(-c3cc(OC)cc(OC)c3)n(C)c3ccc(-c4ccc(OC)cc4F)cc23)cc1,-1.04% (inactive),
Cc1nc(SCC(=O)N2c3ccccc3Sc3ccccc32)n[nH]1,-1.38% (inactive),
O=C(CSc1nnc(-c2ccccc2)n1-c1ccccc1)N1c2ccccc2Sc2ccccc21,-3.27% (inactive),
COCCCNCC(O)COc1cccc2[nH]c(C)cc12 (stereo unspecified),3.64% (inactive),
CC1(C)CC(CC(=O)O)(c2ccccc2)CCO1 (stereo unspecified),-6.14% (inactive),
C=CCNC(=O)c1ccc(OC)cc1,-4.57% (inactive),
O/N=C\c1ccccc1Oc1ccc(F)cc1,-8.72% (inactive),
O=C(O)/C=C\c1ccccc1Oc1ccc(F)cc1,-0.72% (inactive),
Cc1ccc(S(=O)(=O)Oc2ccccc2/C=N/NC(N)=S)cc1,-0.7% (inactive),
Cc1ccc(S(=O)(=O)Oc2ccccc2/C=C2\SC(=O)NC2=O)cc1,12.8% (inactive),
Cc1ccc(S(=O)(=O)Oc2ccccc2/C=N/O)cc1,-1.81% (inactive),
O=c1cc(Cl)c(-c2ccccc2)n[nH]1,-1.61% (inactive),
O=C1NC(=O)C(=Cc2ccccc2)N1,-3.98% (inactive),
Cc1ccc(S(=O)(=O)Oc2ccccc2/C=C2/SC(=O)NC2=O)cc1,6.22% (inactive),
COc1ccc(NS(=O)(=O)c2cc(NC(=O)C3CC3)ccc2N2CCOCC2)cc1,0% (inactive),
Cn1cnc([N+](=O)[O-])c1SCC(=O)NN,1.55% (inactive),
COc1ccc([N+](=O)[O-])cc1N(CC(=O)NC1CCCCC1)S(C)(=O)=O,1.47% (inactive),
COc1cccc(CN2CC(C(=O)NCCOc3ccccc3F)CCC2=O)c1 (stereo unspecified),-4.36% (inactive),
O=C1Cc2cc(S(=O)(=O)N3CCNCC3)ccc2N1,0.77% (inactive),
O=C(c1cccc(S(=O)(=O)N2CCN(c3ccc(F)cc3)CC2)c1)N1CCCC1,-6.98% (inactive),
CCc1nc2sc(C)c(C)c2c(=O)n1CCO,-0.54% (inactive),
O=C(Oc1ccc(NC2=C(Cl)C(=O)c3ccccc3C2=O)cc1)c1ccc([N+](=O)[O-])cc1,11.5% (inactive),

Compound,inhibition,inhibition [1] [%]
N/C(=N\S(=O)(=O)c1ccccc1)c1ccc([N+](=O)[O-])cc1,-9.13% (inactive),
CC(=O)c1cc2c(cc1F)C(C)(C)CCC2(C)C,5.57% (inactive),
COc1c2occc2c(OC)c2c(=O)cc(C)oc12,-2.99% (inactive),
COc1c2ccoc2cc2oc(C)cc(=O)c12,-4.89% (inactive),
Cc1ccc(CC2SC(N)=NC2=O)cc1 (stereo unspecified),0% (inactive),
CC(C)(C)NC(=O)NC(=O)CN1CCN(c2ccc(O)cc2)CC1,1.52% (inactive),
Cc1cc(N)n(-c2ccc(Cl)cc2)n1,-6.66% (inactive),
Cc1cccc(-n2cc(-c3ccc([N+](=O)[O-])cc3)[nH]c2=S)c1,-5.13% (inactive),
Cc1ccc(-n2c3nc(=O)[nH]c(=O)c-3cc3c(C)nn(-c4ccccc4)c32)c(C)c1,4.54% (inactive),
Cn1c2nc(=O)[nH]c(=O)c-2cc2ccccc21,-2.42% (inactive),
Cc1ccc(C)c(-n2c3nc(=O)n(C)c(=O)c-3cc3ccccc32)c1,0% (inactive),
Cc1cccc(-n2cnc3cc([N+](=O)[O-])ccc32)c1,0% (inactive),
Cc1ccc(-n2cc3ccc([N+](=O)[O-])cc3n2)cc1,-5.66% (inactive),
Cc1ccc(-n2c(C)nn(Cc3ccc([N+](=O)[O-])cc3)c2=O)cc1,-7.53% (inactive),
Cc1ccc(S(=O)(=O)n2cnc3cc([N+](=O)[O-])ccc32)cc1C,0.8% (inactive),
O=S(=O)(c1ccc(Cl)cc1)N1CCN(CCc2ccncc2)CC1,-1.66% (inactive),
Cc1cccc(C(C)C)c1NC(=O)COC(=O)CNS(=O)(=O)c1ccccc1,0% (inactive),
O=C1NC2=C(C(=O)CCC2)C(c2ccc3ncccc3c2)N1 (stereo unspecified),0% (inactive),
C[C@H](CO)N1C[C@H](C)[C@@H](CN(C)C(=O)Nc2cc(F)ccc2F)Oc2ncc(-c3cccc(F)c3)cc2C1=O,0.58% (inactive),
O=C1C=C(c2ccc(C(=O)O)cc2)C[C@@H](c2ccc3c(c2)OCO3)C1,0.83% (inactive),
O=C(Cn1c(C(F)(F)F)nc2ccccc21)Nc1ccccc1N1CCOCC1,0.69% (inactive),

# Source: PubChem BioAssay AID588689 (Southern Research Specialized Biocontainment Screening …, 2011)
